Test results: PubChem BioAssay (EPA / NIEHS)
“And” between values parts separate entries of the source, which are not always exact repeats. Equal entries are not always repeated. Results filed as inconclusive are left out. The source made the active and inactive calls. How the source made its calls, unless noted: active means hit-call score of the fitted dose curve at least 0.9, where 1 is the maximum; inconclusive means response in the unintended direction; inactive means score below 0.9.

Experiments:
[1] = CCTE_Padilla_ZF_144hpf_TERATOSCORE: (Legacy) CCTE's 144 Hour Post-fertilization zebrafish Assay Teratoscore, Padilla Lab (AID 2283679; active means hit-call score of the fitted dose curve at least 0.9, where 1 is the maximum; inactive means score below 0.9;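 further: zebrafish embryos with chorions exposed by immersion from 6-8 hpf to 5 dpf with daily renewal; teratogenicity score from eye scoring of death hatching and malformations at 144 hpf; higher score means more developmental defects relative to DMSO baseline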)
Procedure, shortened: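 Larvae scored by eye at 144 hpf for death, hatching and malformations after a day in clean Hanks'. Before that, daily-renewed exposure at 80 uM (0.4% DMSO, 26C) from roughly 6-8 hpf through 5 dpf, 4 embryos per chemical.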

[2] = system: chicken Androgen Receptor (AR), gene 422165; assay: ATG_chAR_XSP1: Attagene TRANS-FACTORIAL Multi-Species (XSP1) HepG2 Assay for chicken Androgen Receptor (AR) (AID 2283768)
Procedure, shortened: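 HepG2 cells transiently transfected with multiplexed GAL4-UAS reporter units expressing chimeric chicken AR-Gal4; 3 nM 6-alpha-fluorotestosterone for partial AR stimulation; 24 h after dosing, reporter mRNA by RT-PCR and capillary electrophoresis, gain-of-signal versus DMSO.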

[3] = system: frog Androgen Receptor (AR), gene 399456; assay: ATG_frAR_XSP1: Attagene TRANS-FACTORIAL Multi-Species (XSP1) HepG2 Assay for frog Androgen Receptor (AR) (AID 2283770)
Procedure: ATG_XSP1_multi-species_TRANS is a cell-based, multiplexed assay created by modifying the existing Attagene TRANS-FACTORIAL system to include a panel of nuclear receptors from some or all the following species: human (Homo sapiens), mouse (Mus musculus), frog (Xenopus laevis), zebrafish (Danio rerio), chicken (Gallus gallus), and turtle (Chrysemys picta). The ECOTOX-FACTORIAL format uses HepG2, a human liver cell line, with measurements taken at 24 hours after chemical dosing in a 24-well plate. Xsp1 included 3 nM 6-alpha-fluorotestosterone to partially stimulate the androgen receptor.ATG_frAR_XSP1 is one of 29 assay components measured or calculated from the ATG_XSP1_multi-species_TRANS assay. It is designed to make measurements of mRNA induction, a form of inducible reporter, as detected with fluorescence intensity signals by Reverse transcription polymerase chain reaction (RT-PCR) and Capillary electrophoresis technology.The assay endpoint ATG_frAR_XSP1 was analyzed in the positive analysis fitting direction relative to DMSO as the negative control and baseline of activity. […] Furthermore, this assay endpoint can be referred to as a primary readout, because this assay has produced multiple assay endpoints where this one serves a reporter gene function. […]

[4] = target: zebrafish Estrogen Receptor (ESR1), esr1 (gene 259252) (UniProt P57717); assay: ATG_zfER1_XSP1: Attagene TRANS-FACTORIAL Multi-Species (XSP1) HepG2 Assay for zebrafish Estrogen Receptor (ESR1) (AID 2283772)
Sequence of zebrafish Estrogen Receptor (ESR1), esr1 (gene 259252) (P57717 whole entry, looked up, the tested form may be a part): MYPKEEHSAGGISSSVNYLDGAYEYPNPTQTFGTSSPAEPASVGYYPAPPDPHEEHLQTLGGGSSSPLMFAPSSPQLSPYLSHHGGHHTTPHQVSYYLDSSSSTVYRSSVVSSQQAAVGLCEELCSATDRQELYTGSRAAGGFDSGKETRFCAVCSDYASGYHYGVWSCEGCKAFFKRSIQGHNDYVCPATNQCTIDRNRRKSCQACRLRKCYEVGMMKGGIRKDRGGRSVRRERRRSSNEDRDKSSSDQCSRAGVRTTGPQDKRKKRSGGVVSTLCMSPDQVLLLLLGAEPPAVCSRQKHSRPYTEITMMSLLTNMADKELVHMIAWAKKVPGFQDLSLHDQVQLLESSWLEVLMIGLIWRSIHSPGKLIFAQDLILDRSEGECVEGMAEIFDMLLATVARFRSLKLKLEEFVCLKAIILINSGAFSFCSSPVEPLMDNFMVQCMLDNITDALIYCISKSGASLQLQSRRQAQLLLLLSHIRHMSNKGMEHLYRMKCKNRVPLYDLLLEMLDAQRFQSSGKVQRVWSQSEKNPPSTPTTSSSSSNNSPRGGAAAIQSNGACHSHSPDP
Procedure, shortened: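 HepG2 cells were transiently transfected with multiplexed GAL4-UAS reporter units driven by chimeric NR-GAL4 proteins, dosed for 24 h with 3 nM 6-alpha-fluorotestosterone present, and reporter mRNA quantified by RT-PCR and capillary electrophoresis versus DMSO.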

[5] = system: zebrafish Estrogen Receptor (ESR2B), gene 317733; assay: ATG_zfER2b_XSP1: Attagene TRANS-FACTORIAL Multi-Species (XSP1) HepG2 Assay for zebrafish Estrogen Receptor (ESR2B) (AID 2283773)
Procedure, shortened: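 HepG2 cells transiently transfected with GAL4-UAS reporter units for chimeric zebrafish ER2b-Gal4, with 3 nM 6-alpha-fluorotestosterone present; reporter mRNA measured 24 h after dosing by RT-PCR and capillary electrophoresis, gain versus DMSO.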

Compound	AC50 [1]	AC50 [2]	AC50 [3]	AC50 [4]	AC50 [5]
COCc1c(C(C)C)nc(C(C)C)c(/C=C/[C@@H](O)C[C@@H](O)CC(=O)O)c1-c1ccc(F)cc1	78.1 nM (active) and 159 nM (active)	–	–	–	–
O=C(c1ccc(O)cc1)c1ccc(O)cc1O	–	1.56 µM (active)	2.78 µM (active)	1.76 µM (active)	1.23 µM (active)
